Results filed as inconclusive are left out. Activity calls are given as the source filed them. Calls follow the shape of the dose curve; as a rule, active = well fitted curve in the direction sought with a large enough effect; inconclusive = small, poorly fitted or top-dose-only effect, or another doubt; inactive = no such curve, though single readings can be large; an effect the other way counts as inactive or inconclusive. *1 amine or outer side, *2 acyl side, *3 side chain or, on linkers, in order; H or OH if unused. Where a SMILES comes first, the peptide text is derived from it. Bridges are numbered along the chain shown (N, C = ends). [ ]: non-standard residue; d: D form. The star is where a group is joined. ξ: configuration not given here. X10 = NC1=NCCC(C(N[*:1])C(=O)[*:2])N1; ΔAla(3-NHCONH2) = NC(=O)NC=C(N)C(=O)O; ξβ3hOrn = NCCCC(N)CC(=O)*; Dap = NC[CH](N)C(=O)O
How the values were obtained:
[1] = tested on: Zika virus NS2B-NS3 protease; experiment: Primary screen GU AMC qHTS for Zika virus inhibitors (AID 1347154); also: nearly all actives have a fitted effect of over 70% in size; also: potency is read from the fitted curve at half-maximal effect;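 as to activity change, negative = inhibition: 0% = no-inhibitor control and -100% = no-enzyme control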
Outline: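 Fluorogenic AMC-substrate cleavage by noncovalent NS2B-NS3 protease complex (25 nM, pH 8.0 Tris buffer with Tween 20) followed for 15 minutes at room temperature (~20% conversion). Percent inhibition from ex340/em450 signal change, fitted by 4-parameter Hill equation.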

[2] = qHTS to identify inhibitors of the type 1 interferon - major histocompatibility complex class I in skeletal muscle: primary screen against the NCATS Pharmaceutical Collection (AID 1347407);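 also: luminescence of HiBiT knocked into endogenous HLA-B as interferon-induced MHC class I level; % is scaled to controls: 0 for no effect and ±100 for the full control effect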
Outline: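 A qHTS format is used: 8-point, 1:5 compound series with 46 uM top final concentration, applied alongside 4 ng/ml IFN-beta to HLA-B*08:01-HiBiT knock-in myoblasts. Luminescence is measured after 24 h treatment.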

[3] = target: Protein phosphatase 1D (Homo sapiens) (UniProt O15297); experiment: RapidFire Mass Spectrometry qHTS Assay for Modulators of WT P53-Induced Phosphatase 1 (WIP1) (AID 1347424);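 also: amount of dephosphorylated VEPPL-S-QETFS peptide product formed by WIP1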; also: potency is read from the fitted curve at half-maximal effect;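 as to activity change, negative = inhibition: series mostly up to about 63 µM; plate controls were DMSO wells for no effect and GSK830371 inhibitor control at 10 µM for full effect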
Chain of Protein phosphatase 1D (Homo sapiens) (O15297 whole entry, looked up): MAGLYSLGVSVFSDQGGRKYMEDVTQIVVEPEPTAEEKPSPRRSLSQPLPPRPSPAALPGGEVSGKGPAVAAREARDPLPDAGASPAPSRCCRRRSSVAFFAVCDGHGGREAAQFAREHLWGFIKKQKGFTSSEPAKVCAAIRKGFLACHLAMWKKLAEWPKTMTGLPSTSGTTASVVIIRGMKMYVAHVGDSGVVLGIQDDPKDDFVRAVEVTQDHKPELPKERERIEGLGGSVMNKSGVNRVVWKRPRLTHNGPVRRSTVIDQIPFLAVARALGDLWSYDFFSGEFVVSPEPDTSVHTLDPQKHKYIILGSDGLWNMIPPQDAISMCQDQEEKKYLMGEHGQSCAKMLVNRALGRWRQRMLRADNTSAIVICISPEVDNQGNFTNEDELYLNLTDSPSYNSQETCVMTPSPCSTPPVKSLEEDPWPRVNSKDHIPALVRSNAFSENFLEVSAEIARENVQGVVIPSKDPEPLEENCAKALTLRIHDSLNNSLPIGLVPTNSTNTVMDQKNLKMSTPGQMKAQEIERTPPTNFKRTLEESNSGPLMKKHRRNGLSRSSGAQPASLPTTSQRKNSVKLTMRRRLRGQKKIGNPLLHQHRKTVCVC
Outline: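 RapidFire mass spectrometry measured dephosphorylated peptide after 5 min room-temperature reaction of 2 uM VEPPL-pS-QETFS with 10 nM WIP1 (50 mM Tris-HCl pH 7.5, 30 mM MgCl2, 0.1 mM EGTA, BSA), following 1 hr compound preincubation; 1 uM isotope-labelled product standard.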

[4] = qHTS to identify inhibitors of the type 1 interferon - major histocompatibility complex class I in skeletal muscle: primary screen against the NCATS Mechanism Interrogation Plate v5.0 (MIPE) Libary (AID 1347411);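 also: plate controls were vehicle for no effect and reference inhibitor for full effect; nearly all actives have a fitted effect of over 65% in size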
Outline: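 Luminescence from CRISPR HiBit-tagged endogenous HLA-B in human myoblasts reported MHC class I level after 24 h of IFN-beta (4 ng/ml) plus compound. Compounds ran as 11-point 1:3 series, top 46 uM final.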

[5] = target: Protein phosphatase 1D (Homo sapiens) (UniProt O15297); experiment: Rhodamine-PBP qHTS Assay for Modulators of WT P53-Induced Phosphatase 1 (WIP1) (AID 1347425); also: % of control where 0% means no effect
Outline: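 Steps: enzyme with Rh-PBP sensor and compounds, room-temperature incubation of 1 hr, baseline read, addition of VEPPL-pS-QETFS (10 uM final), kinetic fluorescence reads at 525/598 nm. Activity equals final minus baseline signal.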

[6] = tested on: Zika virus NS2B-NS3 protease (linked construct); experiment: Primary screen NINDS Rhodamine qHTS for Zika virus inhibitors (AID 1347160); details: outcome: dose series up to 57.1 µM unless noted; also: nearly all actives have a fitted effect of over 55% in size; as to activity change, negative = inhibition: % is scaled to controls: 0 for no effect and ±100 for the full control effect
Outline: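 Single-chain NS2B-NS3 protease, 25 nM, pH 8.0; compounds preincubated 15 min. Activity: Rhodamine110 release from 1.5 microM substrate over 15 min, room temperature, data fitted to 4-parameter Hill.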

CCCC(=O)c1cc(O)c(O)cc1O
active: Potency [1] 5.62 µM | Potency [3] 35.5 µM
inactive: Potency [2]

CC1(C)O[C@@H]2C[C@H]3[C@@H]4C[C@H](F)C5=CC(=O)C=C[C@]5(C)[C@@]4(F)[C@@H](O)C[C@]3(C)[C@]2(C(=O)CO)O1
inactive: Potency [1] | Potency [2] | Potency [4] | Potency [3] | outcome [5]

O=[N+]([O-])c1cncn1CCN1CCOCC1
inactive: Potency [1] | Potency [2] | Potency [4] | Potency [3] | outcome [5]

C[C@@H](O[C@H]1OCCN(Cc2n[nH]c(=O)[nH]2)[C@H]1c1ccc(F)cc1)c1cc(C(F)(F)F)cc(C(F)(F)F)c1
inactive: Potency [1] | Potency [2]

OCc1c[nH]c2ccccc12
inactive: Potency [1] | Potency [2]

CN(CC1(C)CCCO1)S(=O)(=O)c1ccc(Cl)c(S(N)(=O)=O)c1 (configuration not stated)
inactive: Potency [1] | outcome [6] | Potency [2] | Potency [3] | outcome [5]

CC1CC(=O)NN=C1c1ccc(NCC(C)(C)NCC(O)COc2cc(Cl)ccc2C#N)cc1 (configuration not stated)
inactive: Potency [1] | outcome [6] | Potency [2] | Potency [3] | outcome [5]

CCCN(CCC)C(=O)C(CCC(=O)OCCCN1CCN(CCOC(=O)Cc2c(C)n(C(=O)c3ccc(Cl)cc3)c3ccc(OC)cc23)CC1)NC(=O)c1ccccc1 (configuration not stated)
inactive: Potency [1] | outcome [6] | outcome [5]

CCCCCCCC(=O)[O-].CCCCCCCC(=O)[O-].[Zn+2]
inactive: Potency [1] | Potency [2]

CC[N+]1(CC)CCC(=C(c2ccccc2)c2ccccc2)C1C (configuration not stated)
inactive: Potency [1] | outcome [6] | Potency [2] | Potency [3] | outcome [5]

CC(C(O)c1ccccc1)N(C)CCOC(c1ccccc1)c1ccccc1 (configuration not stated)
inactive: Potency [1] | outcome [6] | Potency [3] | outcome [5]

CCOC(=O)NNc1nncc2ccccc12
inactive: Potency [1] | Potency [2] | Potency [3] | outcome [5]

Nc1ncnc2nc[nH]c12
inactive: Potency [1] | Potency [2] | Potency [3] | outcome [5]

COc1ccc2nc(SCc3ncc(C)c(OC)c3C)[nH]c2c1
inactive: Potency [1] | Potency [2] | Potency [3] | outcome [5]

Cc1ccc(Cl)c(OCC(O)CNC(C)(C)C)c1 (configuration not stated)
inactive: Potency [1] | Potency [2] | Potency [3] | outcome [5]

CCOC(=O)c1cc(=O)c2c(OCC(COc3cccc4oc(C(=O)OCC)cc(=O)c34)OC(=O)[C@@H](N)CCCCN)cccc2o1
inactive: Potency [1] | Potency [2] | Potency [3] | outcome [5]

N#Cc1cc(NC(=O)C(=O)O)c(Cl)c(NC(=O)C(=O)O)c1
inactive: Potency [1] | Potency [2] | Potency [3] | outcome [5]

CN(C)CCN(Cc1ccsc1)c1ccccn1
inactive: Potency [1] | Potency [2] | Potency [3] | outcome [5]

Nc1nc(=O)n([C@@H]2O[C@H](CO)[C@@H](O)[C@@H]2F)cc1I
inactive: Potency [1] | Potency [2] | Potency [3] | outcome [5]

CC(=O)N[C@@H](CO)C(=O)N[C@@H](CC(=O)O)C(=O)N[C@@H](CCCCN)C(=O)N1CCC[C@H]1C(=O)O (Ac-SDKP-OH)
inactive: Potency [1] | Potency [2] | Potency [3] | outcome [5]

CN1C(CSCC(F)(F)F)Nc2cc(Cl)c(S(N)(=O)=O)cc2S1(=O)=O (configuration not stated)
inactive: Potency [1] | Potency [2] | Potency [3] | outcome [5]

CC(C)C(=O)Nc1cccc(C(F)(F)F)c1
inactive: Potency [1] | Potency [2] | Potency [3] | outcome [5]

CNC(=O)c1cnn(-c2nc(N)c3ncn([C@@H]4O[C@H](CO)[C@@H](O)[C@H]4O)c3n2)c1
inactive: Potency [1] | Potency [2] | Potency [3] | outcome [5]

Cc1nc2n(c(=O)c1CCN1CCC(C(=O)c3ccc(F)cc3)CC1)CCS2
inactive: Potency [1] | Potency [2] | Potency [3] | outcome [5]

C/C=C(/C(=C/C)c1ccc(OC(C)=O)cc1)c1ccc(OC(C)=O)cc1
inactive: Potency [1] | Potency [2] | Potency [3] | outcome [5]

CCCCC(O)/C=C(C)/C=C/C=C/C(=O)N1CCCC1=O (configuration not stated)
inactive: Potency [1] | Potency [2] | Potency [3] | outcome [5]

NCCCC(N)CC(=O)NCC1NC(=O)C(CO)NC(=O)C(N)CNC(=O)C(C2CCN=C(N)N2)NC(=O)C(=CNC(N)=O)NC1=O (stereo not drawn) (H-[Dap]S[Dap](ξβ3hOrn)[ΔAla(3-NHCONH2)][X10]; lactam 1-C; configuration not given here)
inactive: activity change, negative = inhibition [1] -2.82% [at 0.59 µM] | activity change, negative = inhibition [2] -9.07% [at 0.727 µM] | activity change, negative = inhibition [3] 2.35% [at 0.505 µM] | activity change, negative = inhibition [5] 11.7% [at 0.575 µM]

C[C@H]1NCc2cc(-c3ccc4c(=O)c(C(=O)O)cn(C5CC5)c4c3OC(F)F)ccc21
inactive: Potency [1] | Potency [2] | Potency [3] | outcome [5]

CCOc1c(N2CCOCC2)cnn(C)c1=O
inactive: Potency [1] | Potency [2] | Potency [3] | outcome [5]

CCCCN(CCN(CCCC)C(=O)N1CCOCC1)C(=O)N1CCOCC1
inactive: Potency [1] | Potency [2] | Potency [3] | outcome [5]

Reference: PubChem BioAssay (NCATS)
